Inconclusive results are not listed. Active and inactive are the calls of the source. Calls come from the whole dose curve; as a rule, active = well fitted cell-killing curve with a large enough effect; inconclusive = small, poorly fitted or top-dose-only effect, or effect the other way; inactive = flat fitted curve, though single readings scatter.

The test is described as follows: MultiTox-Fluor Cytotoxicity Assay - LYMP1-001 - Dead Cells (AID 946).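 Note: cells exposed to compound for 16 h.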 The settings on record: LYMP1-001 lymphoblastoid cells, dead-cell protease fluorescence; series mostly up to 92.2 µM. A digest of the protocol: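 LYMP1-001 lymphoblastoid cells (2500/well) treated 16 h at 37 C. Dead-cell protease cleavage of bis-AAF-R110 read at Ex/Em 485/520. Normalized to DMSO and 15 uM tetraoctylammonium bromide; AC50 from Hill fits.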
`CCN(C(=O)N(CC)c1ccccc1)c1ccccc1`: the molecule was called inactive.
Turning to `CCNc1cc(O)ccc1C`, the call was inactive.
`Cc1ccc(C(=O)O)cc1`: the molecule was called inactive.
To `C=Cc1ccccn1` belongs “inactive”.
Turning to `CC(C)C(C)C`, the result was inactive.
Consider `CCCCC(=O)N(C)C`, for which the outcome was inactive.
In the case of `Nc1cc(S(=O)(=O)O)ccc1O`, the outcome was inactive.
As to `O=C1OC(=O)c2c(Br)c(Br)c(Br)c(Br)c21`, the molecule was classed as inactive.
Turning to `Cc1cccc2sc(N)nc12`, the call was inactive.
As for `CN(C)c1cccc(O)c1`, the outcome was inactive.
`BrC(Br)C(Br)Br`: the result was inactive.
The value for `CC(=O)c1ccccn1` was “inactive”; that for `O=P(O)(OCc1ccccc1)OCc1ccccc1` was “inactive”; that for `CC(N)CN` (stereo not given) was “inactive”.
Take `OC1CCCC1`: the molecule was classed as inactive.
In the case of `Cc1ccc(N(C)C)cc1`, the call was inactive.
With `OCCO`, the result was inactive.
Regarding `Cc1ccc2nc(-c3ccc(N)cc3)sc2c1S(=O)(=O)O`, the molecule was called inactive.
Consider `CCOC(=O)OCC`, for which the result was inactive.
As for `Nc1cccc(C(F)(F)F)c1`, the molecule was called inactive.
Consider `ClCCl`, for which the result was inactive.
With `CN(C)CCCCl`, the molecule was called inactive.
To `CC(=O)c1cccc([N+](=O)[O-])c1` belongs “inactive”; to `O=C(O)c1ccccc1Cl`, “inactive”.
For the molecule `CSCCC=O`, the call was inactive.
Turning to `C=C(C)OC(C)=O`, the result was inactive.
For the molecule `C1CCCC1`, the molecule was called inactive.
Take `CCCCCCCCC/C=C/CC1CC(=O)OC1=O` (stereo not given): the outcome was inactive.
Take `Cc1cc(C)cc(O)c1`: the molecule was classed as inactive.
`CCC(O)C(C)(C)C` (stereo not given): the call was inactive.
Turning to `CCCCCCCCC`, the molecule was called inactive.
To `CCCCCCCCCCCCC1CO1` (stereo not given) belongs “inactive”; to `CC(=O)c1nccs1`, “inactive”; to `Clc1ccc(Cl)c(Cl)c1Cl`, “inactive”.
As to `CC/C=C/C#N`, the call was inactive.
Take `NC(=S)NNC(N)=S`: the molecule was called inactive.
As to `Cc1ccc(C(C)(C)C)cc1`, the molecule was called inactive.
Regarding `O=Cc1cccc(Br)c1`, the molecule was classed as inactive.
To `Cc1ccc(C)c(N)c1` belongs “inactive”; to `CC(C)c1ccccc1`, “inactive”.

For the origin of these results see PubChem BioAssay (NCATS).
